# Source: PubChem BioAssay (National Center for Advancing Translational Sciences (NCATS))
# Only some compounds are listed: those with a hit (about 7.5% of all), similar ones and a draw of the others.
# FLuc modulator – counter-screen for miR-21 project: firefly luciferase inhibitors or activators; P08659; purified FLuc, Km substrates, luminescence inhibition; Potency, µM (series often up to 57.5 µM), for inactives: at the top dose activity change, negative = inhibition, most hits filed as inhibitors; 360,000 tested, 6.9% active;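 note: plate controls were vehicle for no effect and reference inhibitor for full effect; nearly all actives have a fitted effect of over 55% in size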
# Target sequence (P08659 whole entry, looked up): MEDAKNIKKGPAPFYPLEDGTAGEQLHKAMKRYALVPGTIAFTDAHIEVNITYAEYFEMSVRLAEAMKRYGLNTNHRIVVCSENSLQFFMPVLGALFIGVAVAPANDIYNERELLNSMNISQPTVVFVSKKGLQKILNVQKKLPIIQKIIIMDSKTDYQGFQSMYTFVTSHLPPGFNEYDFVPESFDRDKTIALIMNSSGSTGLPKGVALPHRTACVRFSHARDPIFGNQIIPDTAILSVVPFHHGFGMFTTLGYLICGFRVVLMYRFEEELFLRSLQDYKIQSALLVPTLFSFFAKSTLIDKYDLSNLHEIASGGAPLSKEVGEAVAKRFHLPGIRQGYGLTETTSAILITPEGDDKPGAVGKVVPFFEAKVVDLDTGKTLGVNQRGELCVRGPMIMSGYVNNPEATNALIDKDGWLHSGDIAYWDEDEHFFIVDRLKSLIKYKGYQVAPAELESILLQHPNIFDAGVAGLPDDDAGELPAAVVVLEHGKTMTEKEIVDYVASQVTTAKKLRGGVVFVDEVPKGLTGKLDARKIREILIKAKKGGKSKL
#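 Purified P. pyralis luciferase, 10 nM final, with Km-level 10 uM D-luciferin and 10 uM ATP in 50 mM Tris acetate pH 7.5, 10 mM Mg acetate, 0.01% Tween-20, 0.05% BSA; 6-point qHTS titration about 60 µM downward; luminescence read.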
# Rab9 prom act – Rab9 promoter activation. 320,000 tested, 2.8% active. Huh7 Rab9 promoter-luciferase reporter, luminescence, 24 h. Potency, µM (doses to about 9.22 µM), inactives show at the highest dose activation, negative = inhibition, usual class: activators; note: % of control where 0% means no effect; nearly all actives have a fitted effect of over 60% in size
#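 Steps: seed 1500 Huh7 Rab9-luc cells per well, rest 2 h at 37 °C; add compound in DMSO; incubate 24 h; add luciferase reagent, 10 min ambient; read luminescence.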
# Luc counter – counter-screen: inhibitors of Kinase-Glo firefly luciferase. Q27757. Potency, µM (series often up to 38.3 µM), for inactives: at the highest dose activity change, negative = inhibition, usual class: inhibitors. Kinase-Glo luciferase, ATP luminescence, 8 min. 200,000 tested, 0.28% active. AID 1379; note: % is set by controls: 0 for no effect and ±100 for the full control effect; nearly all actives have a fitted effect of over 60% in size
#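 Compound is pinned into ATP-containing buffer (10 uM ATP, imidazole pH 7.2, 7 mM MgCl2). Kinase-Glo luciferase reagent is then added. Light output is recorded following an 8-min room-temperature incubation.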
# SMN2 splice enh – SMN2 splice variant enhancement | AID 1458 | HEK293 SMN2-luciferase splicing reporter, luminescence, 30-36 h | 210,000 tested, 2.8% active | Potency, µM (top dose mostly 46.1 µM), inactives show at the highest dose activity change, positive = activation, usual class: activators; note: % of control where 0% means no effect; nearly all actives have a fitted effect of over 55% in size
#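 HEK293 cells carry an SMN2 […]–luciferase reporter in which exon 7 inclusion puts luciferase in frame. Cells were plated 10-12 h before compound addition, then incubated 30-36 h at 37C. ONE-Glo luminescence was read; sodium butyrate at 4.5 mM final served as control.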
# ELG1 genotoxic – inducers of genotoxicity in HEK293T ELG1-luciferase cells; 330,000 tested, 1.3% active; AID 504466; HEK293T ELG1-luciferase reporter, luminescence, 16 h; Potency, µM (series often up to 46 µM), inactives show at the top dose activity change, positive = activation, hits mostly activators; note: % of control where 0% means no effect; nearly all actives have a fitted effect of over 60% in size
#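 HEK293T cells expressing luciferase-tagged ELG1 were treated with compound or DMSO for 16 hr at 37°C. Luciferase activity was then read after 30 min with ONE-Glo at room temperature; rising signal flags genetic stress.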
# NPC1 promoter act – NPC1 promoter activation. Huh7 NPC1 promoter luciferase reporter, 24 h. Potency, µM (titrated, usually from 9.22 µM), for inactives: at the top dose activation, hits mostly activators. AID 485313. 320,000 tested, 2.4% active; note: % of control where 0% means no effect; nearly all actives have a fitted effect of over 60% in size
#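 Readout is luciferase luminescence, reflecting NPC1 promoter activation in stably transfected Huh7 cells after 24 h compound exposure at 37 °C in reduced-serum medium with 10% FBS.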
# Active calls of the source: *; ? = inconclusive; nt = no result shown; [ ] = dose if it differs, or a comment. Calls come from the whole dose curve; as a rule, active = well fitted curve in the direction sought with a large enough effect; inconclusive = small, poorly fitted or top-dose-only effect, or another doubt; inactive = no such curve, though single readings can be large; an effect the other way counts as inactive or inconclusive. Potency is the fitted concentration of half-maximal effect.
SMILES,FLuc modulator,Rab9 prom act,Luc counter,SMN2 splice enh,ELG1 genotoxic,NPC1 promoter act
c1ccc(C(c2cccc3c2ccc2ccccc23)[C@H](c2ccccc2)c2cccc3c2ccc2ccccc23)cc1 (stereo partly drawn),nt,nt,-3%[7.66 µM],-1%[9.22 µM],nt,nt
COc1cccc(C(=O)Nc2ccc3c(c2)n(C)c(=O)n3C)c1,?,12%,nt,nt,?,0%
Cc1cc(C)c2c(CN3CCC(C)CC3)cc(=O)oc2c1,15µM*,?,nt,nt,?,?
N#C/C(=N\Nc1ccc(Cl)c(Cl)c1)C(=O)C1CC1,27µM*,?,nt,nt,8%,?
Cn1c(=O)[nH]c(=O)c2c1nc(SCC(N)=O)n2Cc1cccc(Br)c1,1%,-8%,nt,nt,21µM*,2%
CCOC(=O)/C(C#N)=C\c1ccc(CC)s1,11µM*,-11%,-3%,-8%,?,25%
COc1ccc2cc3cc(C(=O)N4CCCCCC4)oc3nc2c1,1.9µM*,0.5µM*,nt,nt,2.6µM*,0.89µM*
Cc1ccc(C2CN=NC23CCc2ccccc2C3=O)cc1 (stereo not drawn),12µM*,1%,0%,-1%,?,8%
CC1=C(C(=O)OCC2CCCCC2)C(c2ccc(Cl)cc2)CC(=O)N1 (stereo not drawn),-16%,nt,nt,-15%,nt,nt
Cc1cccc(/C(N)=N/OC(=O)c2cccc3ccccc23)c1,4.3µM*,4µM*,nt,nt,15%,3.5µM*
CCC(=O)N1CCc2cc(Br)cc(S(=O)(=O)N3CCC(C(=O)Nc4ccccc4F)CC3)c21,-1%,nt,nt,-4%,nt,nt
COc1ccc(/C=N/Nc2ncnc(Cl)c2N)cc1OC,21µM*,2%,-2%,23%,10%,2%
CCc1c(C(=O)N/N=C/c2cccs2)nnn1-c1nonc1N,12µM*,15%,nt,nt,4%,17%
O=C(c1cc(-c2cccnc2)nc2ccc(Br)cc12)N1CCN(c2ncccn2)CC1,21µM*,3%,1%,-16%,-10%,-1%
Nc1ccc(S(=O)(=O)NC2(C(F)(F)F)NC(=O)N(c3cccc(Cl)c3)C2=O)cc1 (stereo not drawn),-4%,nt,nt,-27%,nt,nt
CCc1ccc(C(=O)COC(=O)c2cccnc2Cl)cc1,0.43µM*,7%,-25%,20%,-2%,1%
COc1cccc(C(=O)Nc2cc(C(F)(F)F)ccc2Cl)c1,?,1%,-5%,-14%,-1%,1%
CCCOc1ccc(C(=O)Nc2ccc3c(c2)OCCO3)cc1,1.2µM*,0.56µM*,nt,nt,2.9µM*,0.35µM*
COc1ccccc1C(O)Cc1nc2ccccc2n1C (stereo not drawn),?,?,15%,2%,?,29%
O=C(COc1ncnc2cc(Cl)ccc12)c1ccc2c(c1)OCCO2,1.9µM*,0.63µM*,nt,nt,?,3.2µM*
Cc1occc1C(=O)Nc1ccc2c(c1)OCCO2,8.5µM*,1.3µM*,7.1µM*,?,?,3.2µM*
CC1CCCN(c2ccc(C(=O)NCc3cccs3)cn2)C1 (stereo not drawn),19µM*,?,-3%,13µM*,?,?
CCOc1ccc2nc(NC(=O)c3ccco3)sc2c1,0.67µM*,0.32µM*,nt,nt,1.3µM*,0.32µM*
CCN(CC)C(=O)[C@H]1C[C@H](CC(=O)NCCN2CCOCC2)C(=O)N2CCc3c([nH]c4cc(CCC(=O)N(C)C)ccc34)[C@]12C,nt,nt,nt,nt,4%,nt
O=C(Nc1cc(S(=O)(=O)N2CCOCC2)ccc1N1CCOCC1)c1cc2c(s1)CCC2,-1%,-9%,nt,nt,-5%,-2%
SMILES,FLuc modulator,Rab9 prom act,Luc counter,SMN2 splice enh,ELG1 genotoxic,NPC1 promoter act
COc1cccc(-c2nc3c(c(SCc4ccccc4Cl)n2)Cc2c(CO)cnc(C)c2O3)c1,-2%,nt,nt,nt,nt,nt
COc1cc(OC)c(NC(=O)C2CCN(S(=O)(=O)c3ccc4c(c3)CC(C)N4C(C)=O)CC2)cc1Cl (stereo not drawn),5%,-1%,nt,nt,-4%,0%
CC(=O)Nc1ccccc1C(=O)C(=O)Nc1cccc(C(=O)NCc2ccccc2)c1,4%,14%,3%,-5%,-1%,-1%
Cc1ccc(-c2ccc(SCC(=O)N3CCCc4ccccc43)nn2)cc1,8.5µM*,8%,-2%,17%,3%,7%
COc1ccc2nc(N3CCCC(C(=O)NCCc4ccc(OC)c(OC)c4)C3)sc2c1 (stereo not drawn),8.5µM*,2.8µM*,nt,nt,-10%,2.8µM*
Cc1ccccc1OCC(=O)N(Cc1ccc(N(C)C)cc1)CC1CCCO1 (stereo not drawn),-11%,nt,nt,-14%,nt,nt
NC(=O)c1ccc(NCC2CCCO2)c([N+](=O)[O-])c1 (stereo not drawn),-1%,4%,nt,nt,5%,6%
COC(=O)c1ccc(OCC(=O)c2ccc(C)c(C)c2)cc1,?,22%,2%,19%,3%,26%
CC(/C=C1\SC(=S)N(CCC(=O)Nc2ccc(O)cc2)C1=O)=C\c1ccccc1,-8%,16%,nt,nt,-4%,18%
Cc1ccc(N=Nc2ccc(O)c3ncccc23)cc1,3%,-2%,-7%,-91%,?,13%
FC(F)Oc1ccc(-c2csc(NNC3=NCCCCC3)n2)cc1,?,-5%,2%,-14%,5%,1%
COc1ccc(C(=O)COc2ccccc2C#N)cc1,?,3.2µM*,nt,nt,?,2.8µM*
Cc1c(Cl)c([N+](=O)[O-])nn1Cc1ccc(C(=O)N/N=C\c2cccc(Br)c2)o1,7.6µM*,-4%,0%,10%,-8%,1%
O=C(Nc1nc2ccc(Cl)cc2s1)c1ccc(S(=O)(=O)N2CCCC2)cc1,1%,nt,nt,nt,nt,nt
CCOc1ccccc1CNC(=O)c1cc2n(n1)CCCN(Cc1ccc(C)cc1)C2=O,-13%,nt,nt,nt,nt,nt
N#Cc1ccc(-c2ccccc2)nc1SCC(=O)c1cccc(Cl)c1,3%,2%,-5%,-3%,3%,-1%
CCc1ccc(CN(C)C(=O)c2cc(COc3ccc(OC)cc3Cl)on2)nc1,15µM*,?,nt,nt,?,3.2µM*
CCCSc1nsc(NC(=O)CC)n1,0.67µM*,0.11µM*,?,nt,?,0.28µM*
O=S(=O)(c1cccc(Cl)c1)c1nnn2c1nc(NC1CCCC1)c1sccc12,-2%,nt,nt,nt,nt,nt
C/C(=N\NC(=O)c1ccncc1)c1cccc(NC(=O)c2ccc(C(C)(C)C)cc2)c1,0.12µM*,2µM*,nt,nt,-21%,1.4µM*
COc1ccc(/C=N/N=C(\N)c2nonc2N)cc1OC,?,?,-8%,109%,0%,?
CCSc1nnc(NC(=O)c2cccnc2Cl)s1,?,11%,-1%,18µM*,?,18%
